Bioassay records deposited in PubChem by The Scripps Research Institute Molecular Screening Center.
Rows were chosen to be rich in hits. Some 0.86% of all compounds tested hit in one or more screens of this group.
TLR4-MyD88 BLA = inhibitors of TLR4-MyD88 association in cells, primary screen, cell-based, HeLa CL3-4, BLA complementation, FRET ratio; Toll-like receptor 4 (Homo sapiens) + Myeloid differentiation primary response protein …; HeLa CL3-4 TLR4/MyD88 BLA complementation; inhibition, % at 8.4 µM; actives 0.18% (n = 200,000); AID 861, 2007; in the data active = inhibition above about 25%;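 note: 0% = vehicle and 100% = reference inhibitor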
IDE cell inh = human IDE inhibitors in live cells, primary screen, fluorescence polarization, HEK cells, FAbetaB substrate. FAbetaB cleavage. inhibition, % at 5.59 µM. actives 0.41% (n = 320,000);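 active = percent inhibition above the average of all tested compounds plus 3 SD, set per screening campaign, cut at about 16% in these data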;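 note: IDE supplied by intact live HEK cells; FP after avidin binding of uncleaved biotin substrate so inhibition keeps polarization high; 0% = DMSO wells and 100% = 60 µM reference IDE inhibitor Ii1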
TLR9-MyD88 inh = inhibitors of TLR9-MyD88 association in cells, primary screen, cell-based, CHO, BLA complementation, fluorescence; inhibition, % at 4.98 µM; AID 504734, 2011; Toll-like receptor 9 (Homo sapiens) + Myeloid differentiation primary response protein …; CCF4 FRET ratio; actives 0.21% (n = 340,000);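 active = inhibition above the mean over all tested compounds plus 3 SD, cut at about 21% in these data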;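 note: 0% = DMSO only wells and 100% = clavulanate BLA inhibitor control wells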
Target sequence (Q99836 whole entry, looked up): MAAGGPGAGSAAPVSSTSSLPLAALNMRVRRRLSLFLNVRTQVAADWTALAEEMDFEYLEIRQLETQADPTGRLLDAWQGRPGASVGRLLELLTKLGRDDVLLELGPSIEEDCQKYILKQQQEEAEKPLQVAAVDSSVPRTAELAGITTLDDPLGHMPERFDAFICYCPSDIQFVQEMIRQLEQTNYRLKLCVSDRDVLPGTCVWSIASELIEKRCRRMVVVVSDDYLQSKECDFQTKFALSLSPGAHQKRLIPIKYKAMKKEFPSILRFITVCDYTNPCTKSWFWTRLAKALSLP
Target sequence (Q9NR96 whole entry, looked up): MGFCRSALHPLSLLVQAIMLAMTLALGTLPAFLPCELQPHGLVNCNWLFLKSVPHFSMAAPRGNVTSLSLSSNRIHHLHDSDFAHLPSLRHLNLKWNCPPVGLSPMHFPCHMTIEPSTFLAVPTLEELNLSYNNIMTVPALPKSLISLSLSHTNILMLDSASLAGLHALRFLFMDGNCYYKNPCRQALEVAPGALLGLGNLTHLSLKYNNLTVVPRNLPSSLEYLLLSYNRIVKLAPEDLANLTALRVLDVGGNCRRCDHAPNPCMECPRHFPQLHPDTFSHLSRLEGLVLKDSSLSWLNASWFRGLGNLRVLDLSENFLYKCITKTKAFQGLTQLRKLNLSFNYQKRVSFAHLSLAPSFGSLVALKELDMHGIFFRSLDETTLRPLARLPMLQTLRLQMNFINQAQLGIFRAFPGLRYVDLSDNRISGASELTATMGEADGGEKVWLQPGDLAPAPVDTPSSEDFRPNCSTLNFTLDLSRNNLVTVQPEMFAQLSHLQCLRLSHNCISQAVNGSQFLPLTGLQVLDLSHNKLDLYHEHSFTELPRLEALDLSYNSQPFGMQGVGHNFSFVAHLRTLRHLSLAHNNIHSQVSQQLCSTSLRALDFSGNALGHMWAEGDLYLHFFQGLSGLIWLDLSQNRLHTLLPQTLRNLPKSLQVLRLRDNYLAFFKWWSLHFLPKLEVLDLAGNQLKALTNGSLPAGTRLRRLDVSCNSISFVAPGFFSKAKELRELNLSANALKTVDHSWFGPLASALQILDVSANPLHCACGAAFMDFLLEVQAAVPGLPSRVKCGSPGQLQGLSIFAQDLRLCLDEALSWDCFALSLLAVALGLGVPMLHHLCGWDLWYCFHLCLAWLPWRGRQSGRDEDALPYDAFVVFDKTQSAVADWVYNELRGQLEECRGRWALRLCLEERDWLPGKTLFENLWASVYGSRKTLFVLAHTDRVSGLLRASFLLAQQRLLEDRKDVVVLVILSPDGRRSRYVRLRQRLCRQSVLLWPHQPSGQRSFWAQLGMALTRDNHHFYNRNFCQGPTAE
IDE cell activ = human IDE activators in live cells, primary screen, fluorescence polarization, HEK cells, FAbeta-B substrate; Insulin-degrading enzyme (Homo sapiens), P14735; FAbeta-B cleavage; 0% vehicle, 100% cell-free pure enzyme wells; activation, % at 5.96 µM; actives 0.073% (n = 340,000); AID 493087, 2011;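 active = activation above the mean of all tested compounds plus 3 SD, set per screening campaign, cut at about 17% in these data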
NOD2-RIPK2 inh = NOD2-RIPK2 binding disruptors in cells, primary screen, fluorescence, CHO cells, BLA complementation; Receptor-interacting serine/threonine-protein kinase 2 (Homo sapiens), O43353; CCF4 ratio; inhibition, % at 4.98 µM; actives 0.38% (n = 360,000); AID 624267, 2012; in the data active = inhibition above about 21%;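 note: 0% = vehicle only and 100% = reference blocker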
TLR9-MyD88 conf = TLR9-MyD88 association inhibitors, retest, confirmation, cell-based, CHO, BLA complementation, fluorescence, triplicate; shares compounds with TLR9-MyD88 inh; inhibition, % at 4.98 µM; AID 540250, 2011; CCF4 FRET ratio; actives 51% (n = 680);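 active = mean inhibition across three repeats above about 21% taken from the earlier screen, limit read from the data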;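 note: blue over green emission ratio reports constitutive TLR9 MyD88 association via BLA complementation; 0% = DMSO vehicle wells and 100% = clavulanate BLA inhibitor wells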
BLA counter-1 = beta-lactamase reporter inhibitors in CHO cells, artefact control for TLR9-MyD88 binding inhibitor project, cell-based, fluorescence | actives 7% (n = 680) | CHO-BLA cells, CCF4 FRET ratio, BLA reporter | shares compounds with TLR9-MyD88 inh | inhibition, % at 4.98 µM;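 active = mean inhibition above a 50% cutoff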;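 note: counterscreen of TLR9-MyD88 hits on CMV-driven BLA in CHO-K1 cells; 0% = DMSO alone and 100% = clavulanate blocking BLA; higher means less blue over green ratio so more BLA blockade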
TLR9 CHO tox = CHO cell viability loss – luminescence, single concentration, cytotoxicity control for TLR9-MyD88 binding inhibitor project; shares compounds with TLR9-MyD88 inh; TLR9-MyD88 CHO cells cytotoxicity; inhibition, % at 4.98 µM; actives 39% (n = 680); in the data active = inhibition above about 11%
NOD2 RIPK2 conf = NOD2-RIPK2 binding disruptors, retest, confirmation, fluorescence, CHO cells, BLA complementation, triplicate. actives 70% (n = 1,200). CCF4 FRET. shares compounds with NOD2-RIPK2 inh. inhibition, % at 4.98 µM;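 active = mean inhibition across replicates above a set limit taken from the earlier primary screen, cut at about 21% in these data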;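 note: 0% = DMSO-only wells and the high end = clavulanate BLA-blocked wells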
BLA counter-2 = counter-screen for NOD2-RIPK2 interaction inhibitors: BLA reporter; inhibition, % at 4.98 µM; actives 57% (n = 1,200); shares compounds with NOD2-RIPK2 inh; CHO BLA reporter, CCF4 FRET ratio, counterscreen;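 active = mean inhibition above the low-control mean inhibition plus three low-control SD, cut at about 11% in these data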;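 note: 0% = DMSO only wells and 100% = clavulanate high control wells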
Numbers without * were called inactive; . = not tested or not shown.

SMILES	TLR4-MyD88 BLA	IDE cell inh	TLR9-MyD88 inh	IDE cell activ	NOD2-RIPK2 inh	NOD2 RIPK2 conf	BLA counter-2	others
Clc1ccc(/C=C\c2nccc3c2[nH]c2ccccc23)cc1	-106.6	.	-73.5	-7.4	-56.7	.	.
CCCCCCSc1ccc(-c2nc3cnccn3c2NC2CCCCC2)cc1	.	.	.	.	-5.3	.	.
COc1ccccc1C(=O)n1nc(-c2ccccc2)nc1NCc1ccco1	8.7	-1.0	20.6	-1.0	30.1*	10.1	15.9*
Cc1cc(N(CC(=O)NC(C)C)S(C)(=O)=O)ccc1Br	1.9	-4.4	-12.9	1.2	24.2*	-6.7	-3.3
C(=C\c1ccco1)/C1=NN(c2ccccc2)C(c2ccco2)C1 (stereo not drawn)	15.1	3.9	-23.4	-3.4	21.8*	31.6*	60.1*
C=CCn1c(O)c(C2=c3ccccc3=NC2=O)c2ccccc21	.	9.5	20.9*	-4.5	77.5*	79.6*	-0.8	TLR9-MyD88 conf=27.3*;BLA counter-1=-0.5;TLR9 CHO tox=97.7*
O=C(Nc1ccc(Cc2ccncc2)cc1)c1ccc([N+](=O)[O-])o1	.	-11.9	6.7	2.2	21.4*	32.1*	15.7*
Cc1ccc2c(c1)C(=O)C(=O)N2CC1COc2ccccc2O1 (stereo not drawn)	.	5.3	6.2	-2.8	24.2*	12.1	-4.5
Cc1ccc(C(=O)NNC(=O)c2ccccc2)cc1S(=O)(=O)N1CCCCC1	.	-0.1	1.8	-1.7	1.8	.	.
CCc1ccc2c(c1)NC(=O)C2(C)Cc1ccccc1 (stereo not drawn)	.	.	.	.	-6.8	.	.
O=C1OCCN1C(=O)[C@H]1[C@H](c2ccc(F)cc2)C(c2cccc(Cl)c2)=NN1c1ccccc1	.	.	-5.1	0.8	28.1*	16.9	44.2*
O=C(NCc1ccccc1)C(c1cccc2ccccc12)n1c(=O)c(-c2ccco2)nc2ccccc21 (stereo not drawn)	.	.	.	.	-10.8	.	.
COC(=O)c1ccc(N2C(c3cc(OC)cc(OC)c3)=Cc3ccc(-c4ccc(C(N)=O)cc4)cc3C2CC(=O)C2CC2)cc1 (stereo not drawn)	.	.	.	.	34.4*	35.7*	58.5*
CSc1ccc(C2c3[nH]c4ccccc4c3CCN2C(=O)c2ccnn2C)cc1 (stereo not drawn)	-20.1	-1.6	2.8	6.4	-13.8	.	.
COc1cccc(NC(=O)Nc2cccc(C(=O)O)c2)c1	8.9	-1.4	4.3	-0.4	-4.6	.	.
O=Nc1c(O)n(Cc2ccc(Cl)c(Cl)c2)c2ccccc12	7.2	1.5	28.0*	6.0	34.0*	56.0*	42.0*	TLR9-MyD88 conf=11.2;BLA counter-1=11.4;TLR9 CHO tox=16.6*
COc1ccccc1C1=CC(=O)C[C@H](c2ccc3c(c2)OCO3)C1	.	8.2	-6.8	-0.8	-2.4	.	.
Cc1cccc(C)c1NC(=O)C(c1ccccc1F)n1c(=O)c(-c2cc3ccccc3[nH]2)nc2ccccc21 (stereo not drawn)	.	.	.	.	49.8*	46.2*	68.0*
CCOc1ccc(C2C=C(c3ccc(C)cc3)Nc3nnnn32)cc1 (stereo not drawn)	3.2	5.8	61.7*	-48.9	45.0*	-4.3	-0.3	TLR9-MyD88 conf=-1.1;BLA counter-1=-3.4;TLR9 CHO tox=1.6
Cc1ccc(C2=CC(c3ccc(C)cc3)n3ncnc3N2)cc1 (stereo not drawn)	.	7.8	25.6*	2.0	45.9*	33.1*	34.7*	TLR9-MyD88 conf=14.7;BLA counter-1=17.5;TLR9 CHO tox=-4.6
OC[C@@H]1[C@@H](c2ccccc2)C(c2cccc(Cl)c2)=NN1c1ccccc1	.	.	-4.3	6.4	32.6*	27.4*	53.8*
COc1cccc(CN2C(=O)c3cccc(N)c3C2=O)c1	23.0	4.1	28.4*	6.4	35.9*	37.6*	46.6*	TLR9-MyD88 conf=11.2;BLA counter-1=16.6;TLR9 CHO tox=-2.5
CCc1cccc(C)c1NC(=O)C(c1ccc(O)cc1)N1CCC1=O (stereo not drawn)	17.2	1.6	7.1	0.9	3.0	.	.
O=[N+]([O-])c1ccc(Nc2ccc3ccccc3c2)nc1	24.6	2.4	23.7*	2.3	36.8*	21.5*	25.2*	TLR9-MyD88 conf=19.1;BLA counter-1=9.6;TLR9 CHO tox=8.0
COc1ccc(C2C=C(c3ccccc3)Nc3ncnn32)cc1 (stereo not drawn)	14.0	2.2	38.7*	-0.9	46.0*	-2.8	-4.3	TLR9-MyD88 conf=4.2;BLA counter-1=7.9;TLR9 CHO tox=-0.9
SMILES	TLR4-MyD88 BLA	IDE cell inh	TLR9-MyD88 inh	IDE cell activ	NOD2-RIPK2 inh	NOD2 RIPK2 conf	BLA counter-2	others
CN(CC(=O)Nc1c(Cl)cccc1Cl)C(=O)c1ccc(NS(=O)(=O)c2ccc3[nH]c(=O)[nH]c3c2)cc1	.	.	-14.3	1.2	4.5	.	.
O=C(Cn1sc2ccccc2c1=O)Nc1ccc(Cl)cc1	.	.	5.5	.	21.3*	42.3*	7.5
COc1ccc(-c2oc3ccccc3c(=O)c2OC(C)=O)cc1	-11.5	9.6	3.4	-5.3	2.1	.	.
C/C(=N\Nc1ncc(Br)cn1)c1cccc([N+](=O)[O-])c1	.	5.2	3.7	2.6	-8.7	.	.
CCN1C(=O)c2cccc3c(S(=O)(=O)NCc4ccccc4)ccc1c23	.	-0.7	2.1	0.1	9.1	.	.
CCn1c(SCC(=O)NCCc2ccc(OC)c(OC)c2)nc2c1c(=O)n(C)c(=O)n2C	5.8	-3.9	5.2	0.9	-4.6	.	.
O=c1c2c([N+](=O)[O-])cc([N+](=O)[O-])cc2nc2ccccn12	.	-4.0	-2.0	0.3	-4.0	.	.
CCn1nc(C)cc1-c1nnc(Sc2ncc([N+](=O)[O-])s2)n1C	.	-4.8	28.7*	-5.7	78.2*	85.1*	19.1*	TLR9-MyD88 conf=42.1*;BLA counter-1=-1.1;TLR9 CHO tox=100.5*
CC(=O)Nc1nc2ccccc2n1CCOc1ccccc1	-4.1	0.1	4.8	3.8	3.0	.	.
CCN1C(=O)c2cccc3c(S(=O)(=O)N4CCC(C)CC4)ccc1c23	.	-0.5	18.3	5.0	22.6*	22.4*	25.1*
